Measured values: PubChem BioAssay AID1159580 (chemical genetic matrix, 2015)
Where “and” joins values, the source holds several entries; their conditions need not be identical. Equal entries are not always repeated. In all, about 5,500 compounds went through this assay and about 2,000 (36%) were called active. Another 18% or so got no clear call; they are omitted. Cut-off read from the data, not from the text of the source: active = normalized growth mostly below about 0.91 (no sharp cut-off); inconclusive = no clear call, values can overlap the other calls; inactive = mostly above about 0.92. The list shows a part of the results.

Assay: chemical genetic growth profiling, strain panel (AID 1159580);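 note: tested at 20 µM; growth read once vehicle control cultures reached saturation at 30 °C; 1 = growth at the plate median or of vehicle wells; lower values mean less growth of the strain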
Conditions: S. cerevisiae deletion strains, growth OD

Measured: normalized growth

C=C(C)[C@H]1COc2cc3oc(=O)ccc3cc2O1
inactive: locus YAL030W, strain snc1, active compounds read low 0.933 | locus YBR171W, strain sec66, active compounds read low 0.938 | locus YBR229C, strain ROT2, active compounds read low 0.956 | locus YDL005C, strain med2, active compounds read low 0.959 | locus YDL040C, strain nat1, active compounds read low 0.957 | locus YDL185W, strain tfp1, active compounds read low 0.924 | locus YDR001C, strain nth1, active compounds read low 0.956 | locus YDR159W, strain sac3, active compounds read low 0.905 | locus YDR195W, strain ref2 1.05 | locus YDR297W, strain sur2, active compounds read low 0.956 | locus YDR334W, strain swr1, active compounds read low 0.921 | locus YDR392W, strain spt3, active compounds read low 0.775 | locus YEL037C, strain rad23, active compounds read low 0.956 | locus YER111C, strain swi4, active compounds read low 0.961 | locus YFR010W, strain ubp6, active compounds read low 0.945 | locus YGL078C, strain dbp3, active compounds read low 0.993 | locus YGL167C, strain pmr1, active compounds read low 0.995 | locus YGL173C, strain kem1, active compounds read low 0.906 | locus YGL227W, strain vid30, active compounds read low 0.932 | locus YHR027C, strain rpn1, active compounds read low 0.929 | locus YHR079C, strain IRE1 (second series), active compounds read low 0.967 | locus YHR079C, strain IRE1, active compounds read low 1.01 | locus YHR094C, strain hxt1, active compounds read low 0.948 | locus YJL115W, strain asf1, active compounds read low 0.977 | locus YJL134W, strain LCB3, active compounds read low 0.934 | locus YJL154C, strain vps35, active compounds read low 0.958
active: locus YAL021C, strain ccr4, active compounds read low 0.52 | locus YAL026C, strain drs2, active compounds read low 0.51 | locus YBL061C, strain skt5, active compounds read low 0.213 | locus YBR009C, strain hhf1, active compounds read low 0.811 | locus YBR021W, strain FUR4, active compounds read low 0.116 | locus YBR023C, strain chs3, active compounds read low 0.339 | locus YBR231C, strain swc5, active compounds read low 0.786 | locus YBR279W, strain paf1, active compounds read low 0.931 | locus YCL011C, strain gbp2, active compounds read low 0.852 | locus YCL016C, strain dcc1, active compounds read low 0.736 | locus YCL029C, strain bik1, active compounds read low 0.72 | locus YCL061C, strain MRC1, active compounds read low 0.793 | locus YCL069W, strain vba3, active compounds read low 0.783 | locus YCR088W, strain abp1, active compounds read low 0.814 | locus YDL035C, strain GPR1, active compounds read low 0.491 | locus YDL074C, strain BRE1, active compounds read low 0.465 | locus YDL101C, strain DUN1, active compounds read low 0.36 | locus YDL192W, strain arf1, active compounds read low 0.111 | locus YDR069C, strain doa4, active compounds read low 0.888 | locus YDR101C, strain arx1, active compounds read low 0.724 | locus YDR137W, strain rgp1, active compounds read low 0.279 | locus YDR150W, strain NUM1, active compounds read low 0.53 | locus YDR162C, strain NBP2, active compounds read low 0.0606 | locus YDR318W, strain mcm21, active compounds read low 0.62 | locus YDR335W, strain msn5, active compounds read low 0.857 | locus YDR388W, active compounds read low 0.515 | locus YDR502C, strain sam2, active compounds read low 0.387 | locus YEL003W, strain gim4, active compounds read low 0.911 | locus YEL061C, strain CIN8 (second series), active compounds read low 0.447 | locus YER015W, strain faa2, active compounds read low 0.9 | locus YER016W, strain bim1, active compounds read low 0.791 | locus YER110C, active compounds read low 0.747 | locus YER155C, strain BEM2 (second series), active compounds read low 0.444 | locus YER155C, strain BEM2, active compounds read low 0.879 | locus YER167W, strain BCK2, active compounds read low 0.671 | locus YGL086W, strain mad1, active compounds read low 0.578 | locus YGL240W, strain doc1, active compounds read low 0.756 | locus YGL248W, strain PDE1, active compounds read low 0.385 | locus YGL253W, strain hxk2, active compounds read low 0.466 | locus YGR135W, strain pre9, active compounds read low 0.574 | locus YGR252W, strain gcn5, active compounds read low 0.28 | locus YHR013C, strain ard1, active compounds read low 0.692 | locus YHR030C, strain SLT2, active compounds read low 0.272 | locus YHR129C, strain ARP1, active compounds read low 0.554 | locus YHR142W, strain chs7, active compounds read low 0.148 | locus YHR200W, strain rpn10, active compounds read low 0.572 | locus YIL066C, strain RNR3, active compounds read low 0.407 | locus YIL073C, strain SPO22, active compounds read low 0.16 | locus YIL125W, strain kgd1, active compounds read low 0.916 | locus YIR030C, strain dcg1, active compounds read low 0.819 | locus YJL092W, strain hpr5, active compounds read low 0.903 | locus YJL095W, strain BCK1 (second series), active compounds read low 0.107 | locus YJL095W, strain BCK1, active compounds read low 0.0661 and 0.314 | locus YJL129C, strain trk1, active compounds read low 0.452 | locus YJL164C, strain tpk1, active compounds read low 0.871 | locus YJL166W, strain qcr8, active compounds read low 0.662 | locus YJL168C, strain set2, active compounds read low 0.887 | locus YJL187C, strain SWE1 (second series), active compounds read low 0.635 | locus YJL187C, strain SWE1, active compounds read low 0.886
